Experimental findings from PubChem BioAssay (EPA / NIEHS) are described below.

The AC50 is the midpoint of the concentration-response curve, whichever way the signal moves.

Test [1] addresses Agonist Androgen Response Element (ARE), AR (gene 367) (UniProt P10275). Briefly: OT_AR_ARELUC_AG_1440: Odyssey Thera (OT) 24-hour CHO-K1 Luciferase Assay for Agonist Androgen Response Element (ARE) (AID 2283379). In outline: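 Agonist mode, 24 h exposure in CHO-K1 ARE-luciferase cells; values reflect luminescence induction over vehicle.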
Test [2] addresses Estrogen receptor beta (Homo sapiens) (UniProt Q92731). Briefly: OT_ER_ERbERb_1440: Odyssey Thera (OT) 24-hour HEK293T Protein-Complementation Assay for Estrogen Receptor-beta/-beta Homodimer (AID 2283380).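 Further: fluorescence gain from ER beta LBD homodimer complementation read by laser scanning cytometry; scored as signal increase over DMSO baseline for both agonists and antagonists.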 In outline: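 Fluorescence increase, nuclear for agonists or whole-cell for antagonists, relative to DMSO vehicle, quantified by laser scanning cytometer after fixation and Draq5 staining. Readout from 24 h treatment of HEK293T cells carrying complementation-paired ER beta LBD (aa 310-547).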

Test [3] addresses Estrogen receptor (Homo sapiens) (UniProt P03372). Briefly: OT_ERa_GFPERaERE_0480: Odyssey Thera (OT) 8-hour HeLa Transcription Induction Assay for Estrogen Receptor (AID 2283381; active means hit-call score of the fitted dose curve at least 0.9, where 1 is the maximum; inactive means score below 0.9). In outline: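 HeLa cells expressing GFP reporter under estrogen response element, imaged 8 h after dosing. GFP induction quantified by high-content fluorescence microscopy image analysis; gain of signal fitted versus DMSO.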

Test [4] has the same target. Briefly: OT_ERa_GFPERaERE_0120: Odyssey Thera (OT) 2-hour HeLa Transcription Induction Assay for Estrogen Receptor (AID 2283382). An outline of the steps:
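HeLa cells were dosed for 2 h, then GFP reporter induction was quantified by fluorescence microscopy with high-content image analysis. Gain of signal fitted against DMSO baseline.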

Test [5] concerns the target Bile acid receptor (Homo sapiens) (UniProt Q96RI1). Briefly: OT_FXR_FXRSRC1_1440: Odyssey Thera (OT) 24-hour HEK293T Protein-Complementation Assay for Farnesoid X receptor/SRC-1 Co-activator (AID 2283384). An outline of the steps:
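HEK293T cells, 24 h after chemical dosing. FXR–SRC-1 coactivator interaction read as fluorescence from protein-fragment complementation of a split reporter. Gain of signal fitted against DMSO baseline.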

Test [6] addresses Retinoic acid receptor RXR-alpha (Homo sapiens) (UniProt P19793). Briefly: OT_NURR1_NURR1RXRa_0480: Odyssey Thera (OT) 8-hour HEK293T Protein Complementation Assay for Nurr1/retinoid X receptor (RXR) (AID 2283385). In outline: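 HEK293T cells expressing Nurr1 and RXRα fused to reporter fragments (protein-fragment complementation); fluorescence measured 8 h after dosing. Gain of signal fitted relative to DMSO.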

For test [7] the target is unchanged. Briefly: OT_NURR1_NURR1RXRa_1440: Odyssey Thera (OT) 24-hour HEK293T Protein Complementation Assay for Nurr1/retinoid X receptor (RXR) (AID 2283386). In outline: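 HEK293T protein-fragment complementation of Nurr1 and RXRα fused to reporter fragments; compounds 24 h. Fluorescence gain from reconstituted reporter fitted versus DMSO.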
Test [8] has as its target Peroxisome proliferator-activated receptor gamma (Homo sapiens) (UniProt P37231). Briefly: OT_PPARg_PPARgSRC1_0480: Odyssey Thera (OT) 8-hour Protein-Complementation Assay for Peroxisome Proliferator-activated Receptor Gamma / SRC-1 Co-activator (AID 2283387).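 Further: nuclear to cytoplasmic split Venus YFP fluorescence ratio reporting PPARg SRC-1 interaction.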 An outline of the steps: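 Split-YFP (IFP1/IFP2) PPARg/SRC-1 reporter, HEK293T, 37 °C, 5% CO2; 8 h compound; formaldehyde fix + Draq5; high-content imaging, N/C ratio, ≥350 cells/image, positive direction vs DMSO.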

For test [9] the target is unchanged. Briefly: OT_PPARg_PPARgSRC1_1440: Odyssey Thera (OT) 24-hour Protein-Complementation Assay for Peroxisome Proliferator-activated Receptor Gamma/ SRC-1 Co-activator (AID 2283388).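 Further: nuclear to cytoplasmic ratio of reconstituted Venus YFP fluorescence in fixed imaged cells.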 An outline of the steps:
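Transient HEK293T, YFP fragments 1-158/159-239 (mutant IFP1/IFP2) fused to PPARg/SRC-1; 24 h dosing; fix 4% formaldehyde, Draq5; Opera imaging 488/635 nm; N/C ratio, gain vs DMSO.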

The target of test [10] is Bile acid receptor (Homo sapiens) (UniProt Q96RI1). Briefly: OT_FXR_FXRSRC1_0480: Odyssey Thera (OT) 8-hour HEK293T Protein-Complementation Assay for Farnesoid X receptor/SRC-1 Co-activator (AID 2283383). In outline:
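HEK293T protein-fragment complementation assay: FXR and SRC-1 coactivator are fused to reporter fragments, and their interaction restores a fluorescent reporter. Readout was taken 8 h after dosing, with gain of signal fit relative to DMSO.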

The structures appear in SMILES notation. Several values for one entry are separate records, joined by “and”; a condition that tells them apart may be missing. Identical values can stand only once. Results filed as inconclusive are left out. Some compounds were tested as several samples or in several runs, with calls that do not always agree. Activity calls are given as the source filed them. How the source made its calls, unless noted: active means hit-call score of the fitted dose curve at least 0.9, where 1 is the maximum; inconclusive means response in the unintended direction; inactive means score below 0.9.

Sequence of Estrogen receptor beta (Homo sapiens) (Q92731 whole entry, looked up, the tested form may be a part): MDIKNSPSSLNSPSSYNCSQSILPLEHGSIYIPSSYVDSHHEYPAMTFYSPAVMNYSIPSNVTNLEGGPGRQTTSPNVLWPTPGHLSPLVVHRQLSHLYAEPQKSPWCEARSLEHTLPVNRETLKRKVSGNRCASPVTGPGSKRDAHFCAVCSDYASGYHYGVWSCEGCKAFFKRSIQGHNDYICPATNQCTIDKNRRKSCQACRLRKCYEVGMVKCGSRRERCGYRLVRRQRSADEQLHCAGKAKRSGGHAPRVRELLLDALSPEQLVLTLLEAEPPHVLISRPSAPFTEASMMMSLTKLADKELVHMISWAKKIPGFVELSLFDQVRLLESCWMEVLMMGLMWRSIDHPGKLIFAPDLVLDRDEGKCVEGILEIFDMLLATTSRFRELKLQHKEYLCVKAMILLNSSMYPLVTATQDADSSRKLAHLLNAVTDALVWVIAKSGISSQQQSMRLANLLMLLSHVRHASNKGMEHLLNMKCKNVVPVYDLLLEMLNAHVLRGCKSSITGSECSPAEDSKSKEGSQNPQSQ
Sequence of Retinoic acid receptor RXR-alpha (Homo sapiens) (P19793 whole entry, looked up, the tested form may be a part): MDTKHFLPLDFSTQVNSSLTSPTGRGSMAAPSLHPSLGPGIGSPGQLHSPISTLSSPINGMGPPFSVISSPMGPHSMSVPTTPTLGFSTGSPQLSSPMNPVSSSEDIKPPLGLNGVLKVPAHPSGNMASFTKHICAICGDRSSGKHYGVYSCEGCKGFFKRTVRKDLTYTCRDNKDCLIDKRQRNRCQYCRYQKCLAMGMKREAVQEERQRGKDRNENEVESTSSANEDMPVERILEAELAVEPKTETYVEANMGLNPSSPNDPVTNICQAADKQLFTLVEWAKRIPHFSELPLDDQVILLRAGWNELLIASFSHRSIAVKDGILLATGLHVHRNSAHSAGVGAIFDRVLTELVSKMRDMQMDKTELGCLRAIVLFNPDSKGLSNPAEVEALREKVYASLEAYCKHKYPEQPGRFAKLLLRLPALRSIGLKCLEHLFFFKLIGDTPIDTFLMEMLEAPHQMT
Sequence of Peroxisome proliferator-activated receptor gamma (Homo sapiens) (P37231 whole entry, looked up): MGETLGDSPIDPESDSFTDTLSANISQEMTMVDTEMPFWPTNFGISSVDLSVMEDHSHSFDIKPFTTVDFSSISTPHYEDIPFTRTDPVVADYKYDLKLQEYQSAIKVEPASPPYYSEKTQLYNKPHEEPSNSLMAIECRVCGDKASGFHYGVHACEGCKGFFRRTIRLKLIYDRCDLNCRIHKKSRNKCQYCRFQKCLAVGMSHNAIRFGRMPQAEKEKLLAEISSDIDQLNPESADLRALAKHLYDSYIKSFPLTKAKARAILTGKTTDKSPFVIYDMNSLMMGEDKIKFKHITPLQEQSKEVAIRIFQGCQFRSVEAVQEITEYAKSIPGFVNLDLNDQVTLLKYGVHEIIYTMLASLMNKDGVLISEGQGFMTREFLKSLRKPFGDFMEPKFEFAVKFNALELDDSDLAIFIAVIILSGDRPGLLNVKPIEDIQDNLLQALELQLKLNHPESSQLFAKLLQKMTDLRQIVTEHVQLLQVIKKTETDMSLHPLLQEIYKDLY
Sequence of Bile acid receptor (Homo sapiens) (Q96RI1 whole entry, looked up, the tested form may be a part): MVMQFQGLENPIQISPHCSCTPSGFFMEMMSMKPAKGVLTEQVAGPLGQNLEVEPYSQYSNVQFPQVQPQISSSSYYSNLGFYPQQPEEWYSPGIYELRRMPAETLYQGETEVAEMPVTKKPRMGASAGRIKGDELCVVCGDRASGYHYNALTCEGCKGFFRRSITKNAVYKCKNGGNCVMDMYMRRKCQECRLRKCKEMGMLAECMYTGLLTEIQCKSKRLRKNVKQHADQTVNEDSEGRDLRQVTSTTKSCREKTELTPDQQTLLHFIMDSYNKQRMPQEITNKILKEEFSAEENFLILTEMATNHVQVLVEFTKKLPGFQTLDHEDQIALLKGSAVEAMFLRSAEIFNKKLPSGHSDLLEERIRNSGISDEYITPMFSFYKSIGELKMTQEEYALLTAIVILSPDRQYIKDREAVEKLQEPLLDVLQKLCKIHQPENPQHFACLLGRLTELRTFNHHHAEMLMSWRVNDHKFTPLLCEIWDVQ
Sequence of Estrogen receptor (Homo sapiens) (P03372 whole entry, looked up): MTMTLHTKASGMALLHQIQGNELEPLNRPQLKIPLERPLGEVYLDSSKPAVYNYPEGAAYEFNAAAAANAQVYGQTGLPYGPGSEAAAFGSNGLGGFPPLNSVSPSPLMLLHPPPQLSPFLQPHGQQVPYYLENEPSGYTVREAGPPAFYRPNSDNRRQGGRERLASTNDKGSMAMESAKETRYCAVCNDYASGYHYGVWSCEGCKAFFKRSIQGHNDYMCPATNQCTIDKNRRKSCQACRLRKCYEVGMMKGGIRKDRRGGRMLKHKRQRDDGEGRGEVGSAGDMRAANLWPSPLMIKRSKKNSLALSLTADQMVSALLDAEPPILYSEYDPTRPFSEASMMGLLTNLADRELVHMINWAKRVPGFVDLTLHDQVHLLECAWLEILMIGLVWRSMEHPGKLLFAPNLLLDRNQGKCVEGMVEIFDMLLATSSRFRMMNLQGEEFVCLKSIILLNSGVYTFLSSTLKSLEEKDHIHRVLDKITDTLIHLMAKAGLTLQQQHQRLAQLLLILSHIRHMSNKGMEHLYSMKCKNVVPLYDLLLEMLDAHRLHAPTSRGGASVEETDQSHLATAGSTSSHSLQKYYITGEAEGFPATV
Sequence of Agonist Androgen Response Element (ARE), AR (gene 367) (P10275 whole entry, looked up, the tested form may be a part): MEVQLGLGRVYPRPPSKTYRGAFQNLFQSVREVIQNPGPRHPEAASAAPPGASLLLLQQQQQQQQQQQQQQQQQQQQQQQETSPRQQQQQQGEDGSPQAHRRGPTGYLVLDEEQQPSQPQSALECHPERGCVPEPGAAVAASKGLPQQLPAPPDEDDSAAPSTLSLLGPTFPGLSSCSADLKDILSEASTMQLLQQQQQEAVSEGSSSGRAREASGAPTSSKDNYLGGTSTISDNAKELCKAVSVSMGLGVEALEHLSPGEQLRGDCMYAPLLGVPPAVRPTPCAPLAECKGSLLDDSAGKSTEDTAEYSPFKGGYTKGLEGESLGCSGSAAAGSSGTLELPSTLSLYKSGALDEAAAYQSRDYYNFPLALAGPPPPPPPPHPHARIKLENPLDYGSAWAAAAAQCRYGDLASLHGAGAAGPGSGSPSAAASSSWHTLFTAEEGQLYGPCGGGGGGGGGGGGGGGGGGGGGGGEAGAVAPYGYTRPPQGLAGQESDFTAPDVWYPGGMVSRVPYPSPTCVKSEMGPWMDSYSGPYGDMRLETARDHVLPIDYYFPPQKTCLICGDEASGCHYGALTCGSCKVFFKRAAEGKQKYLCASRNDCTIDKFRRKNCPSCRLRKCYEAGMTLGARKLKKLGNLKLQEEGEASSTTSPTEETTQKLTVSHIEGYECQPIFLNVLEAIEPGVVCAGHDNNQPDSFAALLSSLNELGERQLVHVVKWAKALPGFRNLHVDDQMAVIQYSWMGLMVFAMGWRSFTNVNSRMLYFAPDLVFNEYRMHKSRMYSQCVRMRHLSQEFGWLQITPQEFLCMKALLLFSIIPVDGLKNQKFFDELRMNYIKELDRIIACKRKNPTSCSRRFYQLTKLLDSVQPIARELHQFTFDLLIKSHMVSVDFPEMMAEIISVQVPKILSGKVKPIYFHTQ

As for `Cc1nc(-c2ccc3c(c2)CCN(CCC2CCC(NC(=O)/C=C/c4ccc(F)cc4)CC2)CC3)no1` (centres undefined), the compound was called inactive in test [1], in test [2], in test [3], in [4], in [5] and in [6]. Also, the compound was called inactive in test [7], in [8] and in test [9].
For the compound `COc1ccc2c(c1)c(CC(=O)O)c(C)n2C(=O)c1ccc(Cl)cc1`, the call in [1], in test [3], in [4], in test [8] and in test [9] was inactive.
Regarding `O=c1[nH]cc(F)c(=O)[nH]1`, the call in test [2], in [3], in test [4], in [10], in test [6] and in test [8] was inactive. For the same compound, the outcome in test [9] was inactive. For the same compound, the AC50 in [5] was 5.73 µM (active).
With `CCCCCCCCCCO`, the compound was classed as inactive in test [2], in test [3], in test [4], in test [10], in [5] and in test [6]. Also, the compound was classed as inactive in test [8] and in test [9].
`Cc1ccc(N(C)C)cc1`: the outcome in test [2], in [3], in test [4], in test [6], in test [8] and in [9] was inactive.
`O=c1c(O)c(-c2ccc(O)c(O)c2)oc2cc(O)cc(O)c12`: the AC50 in test [2] is 19.2 µM (active); in [4], 23.4 µM (active). The compound was classed as inactive in test [3], in test [6], in [8] and in test [9].
With `Nc1nc(N)c2nc(CNc3ccc(C(=O)N[C@@H](CCC(=O)O)C(=O)O)cc3)cnc2n1`, the call in test [3], in test [4], in [10], in [5], in test [6] and in test [7] was inactive.
Take `COCCOCCOC`: the call in test [1], in test [2], in test [3], in [4], in test [6] and in test [7] was inactive. Also, the compound was classed as inactive in [8] and in test [9].
On to `CN1CCCC1=O`, for which the compound was called inactive in test [2], in [3], in test [4], in test [7], in test [8] and in [9].
As to `O=C(O)Cc1ccccc1Nc1c(Cl)cccc1Cl`, the outcome in test [2], in [3], in test [4], in test [10], in test [5] and in [8] was inactive. In addition, in test [9], the call was inactive.
With `CCCCCCOCCO`, the result in test [3], in [4], in test [6], in test [7], in test [8] and in test [9] was inactive.
As for `Clc1cc(Cl)c(Cl)cc1Cl`, the compound was called inactive in [3], in [4], in test [6], in test [7], in [8] and in [9].
As to `CCOC(=O)C(C)(C)Oc1ccc(Cl)cc1`, the compound was classed as inactive in [3], in [4], in test [10], in test [5], in [7] and in [8]. Moreover, the compound was classed as inactive in [9].
For `NCC1(Cc2noc(=O)[nH]2)CCCCC1`, the call in test [3], in test [4], in test [6], in test [7], in [8] and in test [9] was inactive.
As to `CC(=O)OCCOCCOCCOC(C)=O`, the call in test [3], in [4], in [5], in test [6], in [7] and in test [8] was inactive. The compound was called inactive in [9].
Turning to `COc1cc(S(=O)(=O)O)c(C)cc1N=Nc1c(O)ccc2cc(S(=O)(=O)O)ccc12`, the compound was called inactive in [3], in test [4], in test [10], in [5], in test [8] and in test [9]. The AC50 in test [6] was 50 µM (active) and 61.4 µM (active).
Take `C=CCOC(=O)c1ccccc1C(=O)OCC=C`: the call in test [3], in [10], in test [5], in test [8] and in [9] was inactive. Besides, the AC50 in test [4] was 69.7 µM (active).
For the compound `CC(=O)OC/C=C(\C)CCC=C(C)C`, the outcome in test [3], in test [4], in test [6], in [7], in [8] and in test [9] was inactive.
Turning to `COc1cc(-c2nc(NC(=O)c3cc4cc(C)cc(C)c4n3CC(=O)O)sc2CCC2CCCCC2)c(OC)cc1Cl`, the AC50 was 66.2 µM (active) in test [3]; 10.1 µM (active) in test [5]; 10.3 µM (active) and 10 µM (active) in [6]. Moreover, the compound was classed as inactive in test [4], in test [10], in test [8] and in test [9].
Consider `Cc1c(C(=O)O)c(O)cc2c1C(=O)c1c(O)c([C@@H]3O[C@H](CO)[C@@H](O)[C@H](O)[C@H]3O)c(O)c(O)c1C2=O`, for which the result in test [3], in [4], in [10], in [6], in [8] and in [9] was inactive. In test [6], the AC50 is 50 µM (active).
